Bioassay records (PubChem)
TDP1 cell noCPT = qHTS for Inhibitors of human tyrosyl-DNA phosphodiesterase 1 (TDP1): qHTS in cells in absence of CPT; AID 686978, 2013; 420,000 tested, 15% active; Potency, µM (doses to about 46.2 µM), without a hit: at the top dose activity change, negative = growth inhibition, actives largely listed as inhibitors; DT40 Tdp1-/- hTDP1 cells, no CPT, ATP luminescence, 48 h; also: nearly all actives have a fitted effect of over 55% in size
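Luminescent ATP content (CellTiter-Glo) served as the growth readout. Knockout chicken DT40 cells expressing human TDP1 were exposed to compounds without camptothecin for a minimum 48 hr at 37 °C.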
HT1080 IDH1KD tx = kills HT-1080 cells with IDH1 knockdown. 360,000 tested, 2% active. AID 686971. HT-1080 IDH1 knockdown viability, ATP luminescence, 48 h. Potency, µM (titrated, usually from 46.1 µM), without a hit: at the top dose activity, negative = toxicity, hits mostly cytotoxic;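 also: 0% = DMSO wells and -100% = cell-free medium wells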
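Using the IDH1-knockdown HT-1080 line run in the same batch and compound series as the NT line, viability after 48 h at 37 °C was determined by CellTiter-Glo luminescence and expressed as % activity.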
KB-3-1 cytotox = KB-3-1 parental cell cytotoxicity; KB-3-1 viability, CellTiter-Glo ATP luminescence, 72 h; Potency, µM (highest dose often 46.1 µM), actives largely listed as cytotoxic; 400,000 tested, 1.4% active; AID 1347075; also: nearly all actives have a fitted effect of over 60% in size
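Screening of KB-3-1 cells (DMEM, 10% FBS, phenol-red free) ran from lowest to highest compound concentration; after 72 h at 37 °C viability was read luminescently and curves fitted.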
DT40 TDP1 CPT = growth inhibition of DT40 Tdp1-/-;hTDP1 cells with camptothecin (screen for TDP1 inhibitors); chicken DT40 Tdp1-/-;hTDP1 cells + 20 nM CPT, ATP luminescence, 48 h; Potency, µM (highest dose often 46.2 µM), without a hit: at the top dose activity change, negative = growth inhibition, hits mostly inhibitors; AID 686979; 420,000 tested, 12% active; also: nearly all actives have a fitted effect of over 55% in size
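Chicken DT40 Tdp1-/- cells stably complemented with human TDP1 were seeded at 400 cells/well in medium containing 20 nM camptothecin, exposed to pin-transferred compounds, and grown at 37 °C for at least 48 hr. Viability was read as ATP luminescence.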
HT1080NT lethal = kills 2HG-producing HT-1080-NT fibrosarcoma cells; HT-1080-NT fibrosarcoma viability, CellTiter-Glo ATP luminescence, 48 h; Potency, µM (series often up to 46.1 µM), for the others: at the highest dose activity, negative = less viability, actives largely listed as cytotoxic; 360,000 tested, 1.6% active;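 also: NT is the 2HG producing partner of a matched IDH1 knockdown line; 0% = DMSO-treated cells and -100% = media-only wells without cells; nearly all actives have a fitted effect of over 55% in size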
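Viability of the 2HG-overproducing fibrosarcoma line after 48 hours of compound exposure at 37 degrees C was determined by luminescence with CellTiter-Glo, and concentration-effect curves were then fitted and categorized.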
KB-V1 cytotox = KB-V1 MDR subline cytotoxicity | AID 1347076 | KB-V1 MDR cells viability, CellTiter-Glo, 72 h | Potency, µM (series often up to 46.1 µM), hits mostly cytotoxic | 400,000 tested, 3.4% active; also: nearly all actives have a fitted effect of over 60% in size
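Cytotoxicity via CellTiter-Glo luminescence after 72 h compound exposure at 37 degrees C. Cells: drug-selected KB-V1 line, DMEM phenol-red free plus 10% FBS. Compounds tested at multiple concentrations; normalized data fitted to concentration-effect curves.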
* = called active by the depositor; i = inactive; ? = inconclusive; · = not tested or not shown; [ ] = dose if it differs, or a comment. Rows were chosen to be rich in hits. Some 19% of all compounds tested hit in one or more screens of this group. Calls follow the shape of the dose curve; as a rule, active = well fitted curve in the direction sought with a large enough effect; inconclusive = small, poorly fitted or top-dose-only effect, or another doubt; inactive = no such curve, though single readings can be large; an effect the other way counts as inactive or inconclusive. Unless noted, % is scaled to controls: 0 for no effect and ±100 for the full control effect; potency is read from the fitted curve at half-maximal effect.

SMILES | TDP1 cell noCPT | HT1080 IDH1KD tx | KB-3-1 cytotox | DT40 TDP1 CPT | HT1080NT lethal | KB-V1 cytotox
CN(C)CC(=O)c1ccc(-c2ccccc2)cc1 | -5% | ? | i | -2% | 6% | ?
CC(=O)c1cccc(-n2nnnc2SCC(=O)Nc2ccccc2N2CCCCC2)c1 | 23µM* | -25% | ? | ? | -21% | ?
Cc1nc2ccccc2c(=O)n1/N=C/c1ccc(O)c(O)c1O | ? | -1% | i | ? | -1% | i
CCN(CC)C(=O)c1ccc(CS(=O)(=O)Cc2ccccc2)cc1 | 4% | -2% | i | 1% | 1% | i
CCc1nn(CC(=O)Nc2c(C)cccc2C)c(=O)c2cc3sccc3n12 | -17% | · | i | -5% | · | i
O=C(OCC(=O)N1N=C(c2ccc(Cl)cc2)CC1c1ccco1)c1cncc(Br)c1 (centres undefined) | 23µM* | -18% | i | ? | 2% | i
O=C(C=CC(=O)OC1CCCCC1)OC1CCCCC1 | ? | 0% | i | -28% | -19% | i
COCOCCn1cc(CN2CCS(=O)(=O)N(Cc3ccc(-c4ccc(Cl)c(Cl)c4)cc3)C(C(C)C)C2=O)nn1 (centres undefined) | 2.3µM* | ? | ? | 2.3µM* | ? | i
CCSc1ncc(Cl)c(C(=O)N2CCN(c3ccccc3OC)CC2)n1 | 4.1µM* | · | 6.5µM* | 3.3µM* | · | 3.7µM*
CCC(=O)c1ccc(N2CCCCCC2)c(F)c1 | ? | 20% | i | -26% | 28% | i
O=C(CSc1nc2c([nH]c3ccccc32)c(=O)n1-c1ccc(F)cc1)NCc1ccco1 | ? | -9% | i | ? | 7% | i
C[C@@]12C(=O)OC(=O)[C@@]1(C)C1CCC2O1 | -2% | · | · | -9% | · | ·
C(=C\c1nnc2c3ccccc3ncn12)/c1ccccc1 | 4.6µM* | 5.8µM* | 12µM* | 5.2µM* | ? | 5.2µM*
O=C(NC1CCN(C(=S)NCc2ccco2)CC1)NC12CC3CC(CC(C3)C1)C2 | ? | -26% | i | ? | -15% | ?
COCCn1c(-c2cc(OC)c(OC)c(OC)c2)nc2oc3cc(OC)ccc3c(=O)c2c1=O | ? | 13% | i | ? | 9% | i
COc1ccc(C(=O)CN2CC(C)SC2=Nc2ccc(Cl)cc2)cc1 (centres undefined) | 23µM* | 10% | ? | ? | 0% | ?
O=C(Nc1ccc(Cl)cc1)N(Cc1cccs1)Cc1cccs1 | ? | ? | i | 18µM* | ? | ?
C=CCn1c(SCC(=O)NCC(c2ccccc2)N(C)C)nnc1C1CCCCC1 (centres undefined) | -25% | 0% | i | 0% | 0% | i
CCc1cc2c(=O)n(Cc3ccco3)c(SCc3c(C)noc3C)nc2s1 | 2.9µM* | 15µM* | 5.8µM* | 5.8µM* | ? | 2.9µM*
COc1ccc(C(C)(O)c2nc(-c3ccc4ccccc4c3)cs2)cc1 (centres undefined) | ? | ? | i | ? | ? | i
Cc1nn(Cc2ccc(Cl)c(Cl)c2)c(C)c1NC(=O)c1cc(CC(C)C)on1 | 23µM* | ? | ? | 18µM* | ? | ?
CCCCC(=O)N1CCN(c2nc3ccc(F)cc3s2)CC1 | 8.2µM* | ? | i | ? | ? | i
CC(=NCc1ccccc1)c1ccc(O)cc1O | ? | 1% | i | -1% | -9% | i
COc1ccc(NS(=O)(=O)c2cccc(C(=O)N3CCN(Cc4ccc5c(c4)OCO5)CC3)c2)cc1 | ? | 0% | i | 26µM* | -1% | i
CCOC(=O)Nc1ccc2c(c1)C(=NO)c1ccccc1-2 | 21µM* | 11% | ? | 18µM* | 2% | 8.2µM*
SMILES | TDP1 cell noCPT | HT1080 IDH1KD tx | KB-3-1 cytotox | DT40 TDP1 CPT | HT1080NT lethal | KB-V1 cytotox
CCOc1ccc(NS(=O)(=O)c2cccc(C(=O)NCC3(N(C)C)CCCCC3)c2)cc1 | ? | -12% | i | -18% | -2% | ?
O=c1sc(/C=N/Nc2ccccc2)c(Cl)n1Cc1ccccc1 | -22% | 13µM* | i | -8% | 15µM* | i
CCOc1cc(N2CCOCC2)c(OCC)cc1NC(=O)Cc1ccc(OC)c(OC)c1 | 23µM* | 1% | ? | ? | -1% | 5.8µM*
O=C(Nc1ccccc1)N(CCCN1CCOCC1)Cc1ccccc1F | -12% | 4% | i | -6% | 6% | i
CCCCCCCCN1C(=O)[C@H](CC(=O)NCCCN2CCCC2=O)C[C@@]2(C(=O)OCC)CCCC=C12 | ? | -26% | i | ? | -27% | i
COc1ccc(N2CCN(C(=O)c3cn(C4CCCC4)c(=O)c4c3c3ccccc3n4C)CC2)cc1 | 16µM* | ? | ? | 16µM* | -18% | i
COc1cccc(/C=C/c2nc(C#N)c(N3CCC(C(N)=O)CC3)o2)c1 | -30% | · | i | -25% | · | i
COc1ccccc1C(=O)Nc1nnc([C@@H]2C[C@H](O)[C@@H](CO)O2)s1 | -11% | 24% | i | -4% | 21% | i
O=C1Nc2c(c(=O)[nH]c(=O)n2-c2ccc(Cl)cc2)C1(NS(=O)(=O)c1ccccc1)C(F)(F)F (centres undefined) | 8% | · | i | 3% | · | ?
CN1C=CC=C/C1=C1\SC(=S)N(N)C1=O | -24% | 13% | i | 7% | 21% | i
O=C(Nc1ccccc1-c1ccccc1)NC1CC2CCCC(C1)N2Cc1ccc(F)cc1 (centres undefined) | 23µM* | -17% | i | 21µM* | -17% | i
COc1ccc(C(=O)Cn2c(NCCCO)nc3ccccc32)cc1 | ? | -1% | i | ? | -9% | ?
NC(=O)[C@H]1CC2(CC(c3cccc(NC(=O)COc4ccc(Cl)cc4)c3)=NO2)CN1C(=O)Cc1ccc([N+](=O)[O-])cc1 (some centres undefined) | 16µM* | -16% | i | 13µM* | ? | ?
CC1CN(C2CCCCC2)C(=S)NC1=O (centres undefined) | 9% | 9% | i | 2% | 0% | i
